Measurements from PubChem BioAssay (NCATS).
Records with an inconclusive call do not appear. Activity calls are given as the source filed them. Unless noted, calls come from the whole dose curve.

How the values were obtained:
[1] = Natriuretic polypeptide receptor (hNpr1) antagonism - Pilot counterscreen GloSensor control cell line (AID 1347045); conditions: HEK293 cGMP GloSensor cells, SNP-stimulated luminescence, 20 min; series mostly up to 38.3 µM; note: potency is the fitted concentration of half-maximal effect
In short: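 The SNP-driven cGMP luminescence signal (50 uM, 20 min, room temperature) was measured in GloSensor HEK293 control cells. Compounds were tested as a LOPAC titration series and preincubated for 30-50 min.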

[2] = biological target: Atrial natriuretic peptide receptor 1 (Homo sapiens) (UniProt P16066); assay: Natriuretic polypeptide receptor (hNpr1) antagonism - Pilot screen (AID 1347049); conditions: hNpr1 cells, antagonist mode cGMP read-out; series mostly up to 57.5 µM;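 note: agonist-evoked cGMP luminescence read 20 min after hNppA addition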; note: potency is the fitted concentration of half-maximal effect
Sequence of Atrial natriuretic peptide receptor 1 (Homo sapiens) (P16066 whole entry, looked up): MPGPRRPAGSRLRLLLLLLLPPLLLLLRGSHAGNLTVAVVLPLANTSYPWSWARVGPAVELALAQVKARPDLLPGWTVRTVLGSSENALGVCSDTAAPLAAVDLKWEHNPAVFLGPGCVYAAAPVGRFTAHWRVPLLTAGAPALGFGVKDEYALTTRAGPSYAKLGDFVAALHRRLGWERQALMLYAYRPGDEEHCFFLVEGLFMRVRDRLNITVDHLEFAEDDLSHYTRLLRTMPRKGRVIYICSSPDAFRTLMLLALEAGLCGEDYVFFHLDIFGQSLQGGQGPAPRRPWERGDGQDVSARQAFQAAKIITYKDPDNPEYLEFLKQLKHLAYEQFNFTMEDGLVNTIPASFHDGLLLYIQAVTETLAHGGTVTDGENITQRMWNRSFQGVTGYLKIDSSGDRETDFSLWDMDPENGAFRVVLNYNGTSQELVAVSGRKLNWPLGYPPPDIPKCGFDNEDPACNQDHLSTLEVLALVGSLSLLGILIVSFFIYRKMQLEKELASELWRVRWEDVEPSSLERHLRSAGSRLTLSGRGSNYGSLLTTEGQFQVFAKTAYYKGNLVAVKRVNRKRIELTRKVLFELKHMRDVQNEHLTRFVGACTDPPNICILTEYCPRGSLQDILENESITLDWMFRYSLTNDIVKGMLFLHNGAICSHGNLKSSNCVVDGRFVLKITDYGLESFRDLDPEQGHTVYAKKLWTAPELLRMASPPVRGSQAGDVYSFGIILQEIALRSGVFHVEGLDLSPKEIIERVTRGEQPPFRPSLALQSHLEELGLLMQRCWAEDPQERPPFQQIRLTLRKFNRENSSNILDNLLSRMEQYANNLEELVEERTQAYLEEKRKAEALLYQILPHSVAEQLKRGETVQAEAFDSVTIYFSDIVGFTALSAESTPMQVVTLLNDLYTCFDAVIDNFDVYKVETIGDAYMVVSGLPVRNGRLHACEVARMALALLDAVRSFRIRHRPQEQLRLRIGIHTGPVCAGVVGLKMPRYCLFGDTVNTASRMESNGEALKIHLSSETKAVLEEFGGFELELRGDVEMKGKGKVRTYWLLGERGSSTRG
In short: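 cGMP-sensor HEK293/hNpr1 cells, 1500/well, plated overnight at 37C. 2% GloSensor reagent, 2 h RT. Compound (23 nL pin transfer) 30 min RT, baseline luminescence pre-read. 0.1 nM hNppA, 20 min RT, post-read.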

[3] = biological target: Atrial natriuretic peptide receptor 2 (Homo sapiens) (UniProt P20594); assay: Natriuretic polypeptide receptor (hNpr2) antagonism - Pilot subtype selectivity assay (AID 1347050); conditions: NPR2-expressing cells, cGMP antagonist-mode read-out; series mostly up to 38.3 µM; note: potency is the fitted concentration of half-maximal effect
Sequence of Atrial natriuretic peptide receptor 2 (Homo sapiens) (P20594 whole entry, looked up): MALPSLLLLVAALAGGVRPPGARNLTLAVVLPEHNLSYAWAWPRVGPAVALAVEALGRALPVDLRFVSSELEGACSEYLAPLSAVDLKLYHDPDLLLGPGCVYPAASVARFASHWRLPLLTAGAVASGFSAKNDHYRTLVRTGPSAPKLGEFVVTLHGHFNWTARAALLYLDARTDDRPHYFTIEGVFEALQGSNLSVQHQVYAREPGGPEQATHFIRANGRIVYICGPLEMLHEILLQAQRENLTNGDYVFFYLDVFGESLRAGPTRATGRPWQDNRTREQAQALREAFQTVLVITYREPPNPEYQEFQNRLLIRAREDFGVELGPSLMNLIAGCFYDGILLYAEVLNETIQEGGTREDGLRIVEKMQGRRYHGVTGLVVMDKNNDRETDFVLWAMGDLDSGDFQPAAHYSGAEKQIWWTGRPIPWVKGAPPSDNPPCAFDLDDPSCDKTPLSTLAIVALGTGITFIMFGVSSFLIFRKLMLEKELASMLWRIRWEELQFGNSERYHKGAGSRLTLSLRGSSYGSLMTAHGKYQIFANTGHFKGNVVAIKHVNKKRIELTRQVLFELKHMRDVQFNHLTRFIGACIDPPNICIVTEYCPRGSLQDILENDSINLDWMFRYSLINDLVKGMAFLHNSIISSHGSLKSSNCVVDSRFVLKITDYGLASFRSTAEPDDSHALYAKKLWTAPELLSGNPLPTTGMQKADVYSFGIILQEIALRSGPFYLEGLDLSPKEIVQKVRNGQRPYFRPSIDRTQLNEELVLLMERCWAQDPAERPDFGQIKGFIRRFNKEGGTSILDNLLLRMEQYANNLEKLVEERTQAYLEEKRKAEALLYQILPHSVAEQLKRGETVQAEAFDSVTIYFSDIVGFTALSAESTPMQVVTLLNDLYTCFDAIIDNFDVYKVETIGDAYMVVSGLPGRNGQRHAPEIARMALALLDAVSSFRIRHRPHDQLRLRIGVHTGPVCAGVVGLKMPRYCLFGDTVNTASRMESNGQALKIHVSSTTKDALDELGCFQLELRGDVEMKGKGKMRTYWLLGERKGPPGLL
In short: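 Luminescence from a genetically encoded cGMP luciferase biosensor in hNpr2-expressing HEK293 cells is read before and 20 min after adding 1 nM hNppC. Test compounds, in interplate 1:5 titrations, are added 30-50 min ahead of the agonist.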

[4] = biological target: T1, Tyrosine-protein phosphatase non-receptor type substrate 1 (Homo sapiens) + Leukocyte surface antigen CD47 (Homo sapiens) (UniProt P78324+Q08722); assay: CD47-SIRPalpha protein protein interaction - LANCE assay qHTS validation (AID 1347057; active = well fitted curve in the direction sought with a large enough effect in the signal ratio, with a control signal flat, not every such curve was filed as active; the % refers to the signal ratio); conditions: Recombinant CD47-His / biotin-SIRPalpha, TR-FRET ratio; series mostly up to 38.3 µM
T1 sequence (P78324 whole entry, looked up, the tested form may be a part): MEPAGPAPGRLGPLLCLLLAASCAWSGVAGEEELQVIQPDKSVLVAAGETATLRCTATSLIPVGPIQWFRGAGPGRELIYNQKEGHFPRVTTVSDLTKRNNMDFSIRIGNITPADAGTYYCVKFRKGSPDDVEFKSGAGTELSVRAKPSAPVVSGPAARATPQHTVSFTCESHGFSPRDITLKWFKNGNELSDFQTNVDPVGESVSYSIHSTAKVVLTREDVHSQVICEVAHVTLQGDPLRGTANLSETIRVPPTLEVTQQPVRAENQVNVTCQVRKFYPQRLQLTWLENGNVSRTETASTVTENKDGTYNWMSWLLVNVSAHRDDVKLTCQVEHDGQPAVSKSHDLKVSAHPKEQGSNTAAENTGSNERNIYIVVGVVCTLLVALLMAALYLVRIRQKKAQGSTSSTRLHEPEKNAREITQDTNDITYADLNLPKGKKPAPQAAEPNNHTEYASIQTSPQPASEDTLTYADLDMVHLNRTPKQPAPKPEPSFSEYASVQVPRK
T1 sequence (Q08722 whole entry, looked up, the tested form may be a part): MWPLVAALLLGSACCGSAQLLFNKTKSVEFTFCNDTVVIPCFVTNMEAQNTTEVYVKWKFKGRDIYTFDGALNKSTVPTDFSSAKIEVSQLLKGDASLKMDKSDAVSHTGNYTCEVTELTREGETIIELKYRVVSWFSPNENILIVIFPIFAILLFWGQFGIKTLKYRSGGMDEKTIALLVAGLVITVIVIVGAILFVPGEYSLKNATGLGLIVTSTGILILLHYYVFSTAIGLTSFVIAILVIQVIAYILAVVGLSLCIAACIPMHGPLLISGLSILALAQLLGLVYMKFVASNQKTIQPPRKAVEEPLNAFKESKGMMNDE
In short: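 Inhibition of soluble CD47/SIRPalpha ectodomain association by titrated compounds, measured as 665/615 nm time-resolved FRET ratio after sequential 30 min room-temperature incubations.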

[5] = biological target: T1, Tyrosine-protein phosphatase non-receptor type substrate 1 (Homo sapiens) + Leukocyte surface antigen CD47 (Homo sapiens); assay: CD47-SIRPalpha protein protein interaction - HTRF assay qHTS validation (AID 1347058; active = well fitted curve in the direction sought with a large enough effect in the signal ratio, not every such curve was filed as active; the % refers to the signal ratio); conditions: TR-FRET HTRF CD47-His / biotin-SIRPalpha binding, ratio 665/615; series mostly up to 38.3 µM
In short: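 Soluble extracellular domains (6His-CD47, Avi-tag-biotinylated SIRPalpha) in PBS pH 7.4 with 0.05% IGEPAL CA-630. Compounds were preincubated 30 min at RT with CD47 and anti-His-Eu, then SIRPalpha and SAV-XL665 were added. TR-FRET 665/615 ratio.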

[6] = biological target: T1, Tyrosine-protein phosphatase non-receptor type substrate 1 (Homo sapiens) + Leukocyte surface antigen CD47 (Homo sapiens); assay: CD47-SIRPalpha protein protein interaction - Alpha assay qHTS validation (AID 1347059; active = well fitted curve in the direction sought with a large enough effect; an effect the other way counts as inactive or inconclusive;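 note: bead proximity luminescence from CD47 binding SIRPalpha after compound preincubation with SIRPalpha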); conditions: AlphaScreen CD47-His/biotin-SIRPalpha binding, LOPAC; series mostly up to 38.3 µM
In short: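 SIRPalpha-biotin 25 nM + cpd, 30 min RT, dark; add CD47-His 12.5 nM, 30 min; add Ni-NTA/SAV beads 10 ug/mL, 30 min; AlphaScreen. Buffer PBS pH 7.4 + 0.05% IGEPAL CA-630. Non-biotinylated SIRPalpha as control inhibitor.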

[7] = biological target: Parathyroid hormone/parathyroid hormone-related peptide receptor (Homo sapiens) (UniProt Q03431); assay: qHTS for PTHR1 Agonists: Optimization Screen against the NCGC LOPAC library (AID 1347079; active = well fitted curve in the direction sought with a large enough effect; an effect the other way counts as inactive or inconclusive;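 note: GloSensor cAMP luminescence in HEK-293 GP2 cells expressing human PTHR1 with IBMX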); conditions: HEK293 GP2 PTHR1 GloSensor cAMP luminescence, 1 h; series mostly up to 57.1 µM
Sequence of Parathyroid hormone/parathyroid hormone-related peptide receptor (Homo sapiens) (Q03431 whole entry, looked up): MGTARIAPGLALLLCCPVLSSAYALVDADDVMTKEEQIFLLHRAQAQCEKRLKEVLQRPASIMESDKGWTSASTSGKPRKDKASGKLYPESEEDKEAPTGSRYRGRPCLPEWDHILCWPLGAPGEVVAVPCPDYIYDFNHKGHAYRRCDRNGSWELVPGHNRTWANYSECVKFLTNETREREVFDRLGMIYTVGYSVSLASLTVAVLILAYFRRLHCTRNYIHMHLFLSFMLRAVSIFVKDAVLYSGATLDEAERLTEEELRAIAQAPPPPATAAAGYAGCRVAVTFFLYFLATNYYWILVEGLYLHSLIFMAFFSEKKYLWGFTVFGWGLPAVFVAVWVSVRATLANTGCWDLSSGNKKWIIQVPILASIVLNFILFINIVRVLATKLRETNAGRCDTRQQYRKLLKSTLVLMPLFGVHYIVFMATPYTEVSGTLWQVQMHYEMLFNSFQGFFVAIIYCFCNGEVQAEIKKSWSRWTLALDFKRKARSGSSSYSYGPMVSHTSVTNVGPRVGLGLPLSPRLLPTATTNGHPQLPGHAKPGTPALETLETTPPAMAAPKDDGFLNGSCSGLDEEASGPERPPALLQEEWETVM
In short: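 Signal increase flags agonism. GP2 cells, derived from HEK-293, express human PTHR1 and a GloSensor cAMP construct.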

[8] = qHTS for Inhibitors of the Functional Ribonucleoprotein Complex (vRNP) of Lassa (LASV) Arenavirus: LASV Primary Screen - GLuc reporter signal (AID 1347082; calls by dose curve; tested in HEK293 reporter line; note: nearly all actives have a fitted effect of over 60% in size); conditions: LASV minigenome vRNP, Gaussia luciferase reporter; series mostly up to 57.5 µM
[9] = qHTS for Inhibitors of the Functional Ribonucleoprotein Complex (vRNP) of Lassa (LASV) Arenavirus: Viability assay - alamar blue signal for LASV Primary Screen (AID 1347083; calls by dose curve; tested in HEK293 reporter line; note: nearly all actives have a fitted effect of over 80% in size; note: potency is the fitted concentration of half-maximal effect); conditions: cell viability, alamar blue fluorescence (LASV minigenome counter-screen); series mostly up to 57.5 µM
[10] = qHTS for Inhibitors of the Functional Ribonucleoprotein Complex (vRNP) of Lymphocytic Choriomeningitis Arenaviruses (LCMV): Viability assay - alamar blue signal for LCMV Primary Screen (AID 1347085; calls by dose curve; tested in HEK293 reporter line; note: nearly all actives have a fitted effect of over 80% in size; note: potency is the fitted concentration of half-maximal effect); conditions: alamar blue viability counter-screen, LCMV vRNP screen cells; series mostly up to 57.5 µM
[11] = biological target: Nucleoprotein (Lymphocytic choriomeningitis virus (strain Armstrong)) (UniProt P09992); assay: qHTS for Inhibitors of the Functional Ribonucleoprotein Complex (vRNP) of Lymphocytic Choriomeningitis Arenaviruses (LCMV): LCMV Primary Screen - GLuc reporter signal (AID 1347086); conditions: LCMV minigenome vRNP cell assay, Gaussia luciferase reporter; series mostly up to 57.5 µM; note: nearly all actives have a fitted effect of over 70% in size; note: potency is the fitted concentration of half-maximal effect
Sequence of Nucleoprotein (Lymphocytic choriomeningitis virus (strain Armstrong)) (P09992 whole entry, looked up): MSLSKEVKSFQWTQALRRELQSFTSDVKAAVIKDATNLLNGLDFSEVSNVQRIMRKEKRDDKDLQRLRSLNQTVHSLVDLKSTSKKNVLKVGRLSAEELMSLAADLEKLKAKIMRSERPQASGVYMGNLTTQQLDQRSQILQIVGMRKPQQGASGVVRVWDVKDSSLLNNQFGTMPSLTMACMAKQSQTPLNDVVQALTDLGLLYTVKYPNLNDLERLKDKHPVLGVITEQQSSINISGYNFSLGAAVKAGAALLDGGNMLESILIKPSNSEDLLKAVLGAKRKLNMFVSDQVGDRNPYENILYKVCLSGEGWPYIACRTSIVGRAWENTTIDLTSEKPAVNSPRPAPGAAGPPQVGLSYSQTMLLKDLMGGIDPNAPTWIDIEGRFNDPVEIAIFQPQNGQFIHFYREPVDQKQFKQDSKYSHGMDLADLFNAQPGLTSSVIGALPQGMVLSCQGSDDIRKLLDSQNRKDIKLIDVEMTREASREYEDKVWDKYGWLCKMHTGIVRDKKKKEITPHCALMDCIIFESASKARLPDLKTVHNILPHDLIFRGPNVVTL

[12] = NS1 protein of Zika virus - qHTS assay to identify small molecule inhibitors in human HEK 293 cells (AID 1347053; active = well fitted curve in the direction sought with a large enough effect; an effect the other way counts as inactive or inconclusive; note: nearly all actives have a fitted effect of over 55% in size); conditions: HEK293 ZIKV MR766 infection, NS1 TR-FRET, 24 h; series mostly up to 46.1 µM
In short: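 Readout was TR-FRET using paired anti-NS1 antibodies after 24 h infection of HEK 293 cells with ZIKV MR766 (MOI = 0.5). Compound preceded virus by 1 h; reduced signal reflects lower NS1 expression.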

Measured: Potency

CC(C)(C)c1cc(C=C(C#N)C#N)cc(C(C)(C)C)c1O
active: [1] 131 nM | [2] 301 nM | [3] 414 nM
inactive: [4] | [5] | [6] | [7]

COc1cc(CC(C)N)c(OC)cc1I (configuration not stated)
inactive: [1] | [3] | [7] | [8] | [9] | [10] | [11]

CCn1cnc2c(Nc3cccc(Cl)c3)nc(N[C@@H]3CCCC[C@@H]3N)nc21
inactive: [1] | [2] | [4] | [5] | [6] | [7]

CCN(CCCl)Cc1ccccc1Br
inactive: [1] | [2] | [3] | [7] | [8] | [9] | [10] | [11]

N[C@@H](CCl)C(=O)O
inactive: [1] | [2] | [3] | [7] | [8] | [9] | [10] | [11]

N[C@@H](Cn1ccc(=O)[nH]c1=O)C(=O)O
inactive: [1] | [2] | [3] | [7] | [8] | [9] | [10] | [11]

NNC(=O)c1ccc(O)cc1
inactive: [1] | [2] | [3] | [4] | [5] | [6] | [7] | [8] | [9] | [10] | [11]

C[Se]C[C@H](N)C(=O)O
inactive: [1] | [2] | [3] | [7] | [8] | [9] | [10] | [11]

NC(Cc1ccc(N(CCCl)CCCl)cc1)C(=O)O (configuration not stated)
inactive: [1] | [2] | [3] | [7] | [8] | [9] | [10]

NC(N)=NOCC[C@H](N)C(=O)O
inactive: [1] | [2] | [3] | [7] | [8] | [9] | [10] | [11]

C[C@H](N)CN1CCc2ccc(Br)cc21
inactive: [1] | [3] | [12] | [4] | [6] | [7] | [8] | [9] | [10] | [11]

N[C@@]1(C(=O)O)CC[C@@H](C(=O)O)C1
inactive: [1] | [3] | [12] | [4] | [5] | [6] | [7] | [8] | [9] | [10] | [11]

O=[N+]([O-])/C=C/c1ccc2c(c1)OCO2
active: [1] 1470 nM | [2] 2390 nM | [3] 1470 nM
inactive: [4] | [6] | [7] | [8] | [10] | [11]

CCS(=O)(=O)Nc1cccc(C(=C2CCCCC2)c2cnc[nH]2)c1
inactive: [1] | [3] | [12] | [4] | [5] | [6] | [7] | [8] | [9] | [10] | [11]

C=CCN1CC[C@]23c4c5ccc(O)c4O[C@H]2/C(=N/NC(=O)c2ccccc2)CC[C@@]3(O)[C@H]1C5
inactive: [1] | [2] | [3] | [7] | [8] | [9] | [10] | [11]

C[N+](C)(C)CC#CCN1CCCC1=O
inactive: [1] | [2] | [3] | [12] | [5] | [6] | [7] | [8] | [9] | [10] | [11]

CCCN1CCc2cccc3c2[C@H]1Cc1ccc(O)c(O)c1-3
inactive: [1] | [2] | [3] | [6] | [7] | [8] | [9] | [10] | [11]

CCCn1c(=O)c2[nH]c(C3CCCC3)nc2n(CCCOC(=O)c2ccc(S(=O)(=O)F)cc2)c1=O
inactive: [1] | [3] | [12] | [4] | [5] | [6] | [7] | [8] | [9] | [10] | [11]

COc1ccc2c(c1)[C@@]13CCCC[C@H]1[C@@H](C2)NCC3
inactive: [1] | [2] | [3] | [7] | [8] | [9] | [10] | [11]

O=C(O)c1cc[c]([Hg][Cl])cc1
inactive: [1] | [3] | [7] | [8] | [9] | [10] | [11]

c1ccc2c(c1)[I+]c1ccccc1-2
active: [1] 4140 nM | [2] 3010 nM | [3] 927 nM | [9] 1580 nM | [10] 6310 nM
inactive: [4] | [5] | [6] | [7]

NC(N)=Nc1ccc2[nH]c3c(c2c1)C[C@@]1(O)[C@H]2Cc4ccc(O)c5c4[C@@]1(CCN2CC1CC1)[C@H]3O5
inactive: [12] | [4] | [6] | [7] | [8] | [9] | [10] | [11]
active: [1] 6560 nM | [2] 19000 nM

C[C@@H]1O[C@@H](O[C@H]2C[C@@H](O)[C@]3(CO)[C@@H]4C(CC[C@]3(O)C2)[C@@]2(O)CC[C@H]([C@@H]3COC(=O)C3)[C@@]2(C)C[C@H]4O)[C@H](O)[C@H](O)[C@H]1O (some centres not stated)
active: [9] 3980 nM | [10] 2240 nM | [11] 2000 nM
inactive: [1] | [2] | [3] | [4] | [5] | [6] | [7]
